Pf growth 96h: P. falciparum growth inhibition at 96 hours | P. falciparum luciferase reporter growth, 96 h | Potency, µM (doses to about 28.7 µM), for inactives: at the top dose activity change, negative = inhibition, actives largely listed as inhibitors | 320,000 tested, 6.9% active | AID 504834; further: potency means the concentration at half of the fitted maximal effect; on the % scale 0 is the no-effect control and ±100 the full control effect
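Plates of compound plus infected erythrocytes (2% hematocrit, 0.05% parasitemia final) incubate 96 hours, 37 C, 5% CO2. Detection reagent added; reduced luminescence from the parasites' luciferase reporter flags inhibition.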
Shiga toxin inh: Shiga toxin inhibition; Vero cells, Shiga toxin protein synthesis inhibition reporter; inhibition, % at 38.7 µM; 290,000 tested, 9.2% active; in the data active means inhibition mostly above about 28%, no sharp cut-off; inactive means mostly below about 43%; further: 0% is about no effect
CHX counter: counter-screen for Shiga toxin inhibitors: cycloheximide protein synthesis inhibition; AID 2314; cell reporter, cycloheximide protein synthesis inhibition counterscreen; 300,000 tested, 12% active; max response, %; in the data active means max response mostly above about 13%, no sharp cut-off; inactive means mostly below about 14%; further: read at 38.3 µM for the half of the compounds with a filed dose; 0% is about no effect
Giardia FBPA inh: blocks Giardia fructose-bisphosphate aldolase activity | A8B2U2 | purified Giardia FBPA | Potency, µM (doses to about 59.6 µM), without a hit: top-dose activity, negative = inhibition, actives largely listed as inhibitors | 290,000 tested, 0.71% active; further: potency means the concentration at half of the fitted maximal effect; on the % scale 0 is the no-effect control and ±100 the full control effect; nearly all actives have a fitted effect of over 55% in size
Target sequence (A8B2U2 whole entry, looked up): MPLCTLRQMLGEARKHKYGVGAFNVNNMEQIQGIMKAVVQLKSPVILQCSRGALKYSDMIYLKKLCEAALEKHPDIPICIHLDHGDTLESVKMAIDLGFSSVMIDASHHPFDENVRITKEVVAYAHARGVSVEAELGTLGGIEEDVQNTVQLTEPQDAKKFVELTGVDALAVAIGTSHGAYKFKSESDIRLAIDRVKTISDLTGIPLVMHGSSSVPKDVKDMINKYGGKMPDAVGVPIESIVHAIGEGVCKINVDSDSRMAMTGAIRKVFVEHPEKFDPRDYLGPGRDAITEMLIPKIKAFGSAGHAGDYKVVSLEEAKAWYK
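40 nM FBPA preincubated 10 min at RT with compound (up to 57.5 uM final), then substrate plus GAPDH/TPI/NAD/arsenate coupling and diaphorase/resazurin added. Fluorescence read after 20 min at RT, 525/598 nm.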
Pf growth 48h: P. falciparum growth inhibition at 48 hours (one generation); P. falciparum luciferase growth in erythrocytes, 48 h; Potency, µM (titrated, usually from 28.7 µM), without a hit: at the highest dose activity change, negative = inhibition, actives largely listed as inhibitors; 310,000 tested, 5.9% active; AID 504832; further: potency means the concentration at half of the fitted maximal effect; on the % scale 0 is the no-effect control and ±100 the full control effect
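In quantitative HTS format, infected erythrocytes bearing luciferase-reporter parasites were treated for a single generation at 37 C. Luminescence after adding detection reagent served as the growth measure.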
NS1 function inh: influenza NS1 inhibition. 270,000 tested, 0.4% active. AID 2326. Potency, µM (series often up to 46.1 µM), for the others: at the highest dose activity, positive = more growth; calls by dose curve; further: potency means the concentration at half of the fitted maximal effect; actives are rising curves; nearly all actives have a fitted effect of over 50% in size
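In this qHTS, NS1 from influenza A is expressed in budding yeast, where it slows growth. Cells are switched from glucose to 2% galactose medium (pH 6.0, -URA), treated with compound, and growth recovery is read at OD600.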
Active calls of the source: *; ? = inconclusive; . = no result shown; + = active, no number; [ ] = dose if it differs, or a comment. A selection: hits, their analogues and other compounds. The true share with any hit is near 21%. Unless noted, the call rests on the fitted dose curve; in most records, active means well fitted curve in the direction sought with a large enough effect; inconclusive means small, poorly fitted or top-dose-only effect, or another doubt; inactive means no such curve, though single readings can be large; an effect the other way counts as inactive or inconclusive.

SMILES	Pf growth 96h	Shiga toxin inh	CHX counter	Giardia FBPA inh	Pf growth 48h	NS1 function inh
C=C1CCN([C@H](C(=O)OCc2cccc(C)c2)C(C)C)S(=O)(=O)c2ccccc21	?	21	-6	-14%	?	-41%
COc1ccc(OC)c(NC(=O)c2cc(S(=O)(=O)NCc3ccco3)ccc2F)c1	1.2µM*	58*	47*	1%	0%	-32%
O=C(Nc1cccc(NC(=O)c2cncc(Br)c2)c1)c1cncc(Br)c1	?	.	-1	-3%	3.7µM*	18%
COC(=O)c1ccc(S(=O)(=O)N2CCN(C(c3ccccc3)c3ccccc3)CC2)n1C	?	-5	1	-3%	10µM*	5%
CCOC(=O)c1ccccc1N/C=C/C(=O)c1cccs1	-10%	156*	74*	-4%	31%	-21%
COc1ccc(N=Cc2c(O)[nH]c3ccccc23)cc1	12%	40*	37*	-2%	259%	-29%
O=C(CCCCCNC(=O)c1ccccc1)N=Nc1c(O)[nH]c2c(Br)cc(Br)cc12	0%	-12	-2	0%	12µM*	7%
CC(C)(C)c1ccc(-c2nc(C#N)c(NCc3cccnc3)o2)cc1	?	23	32*	0%	.	-58%
O=c1[nH]cc(S(=O)(=O)N2CCCc3ccccc32)c(=O)[nH]1	2%	.	.	.	1%	.
CC(C)CC(NC(=O)COc1ccccc1)C(=O)O (stereo unspecified)	12µM*	-21	-3	3%	-2%	5%
C=CCNC(=O)C1CCN(S(=O)(=O)c2ccc3ccccc3c2)CC1	70%	-9	1	5%	?	-6%
COCCNc1cc(N)c([N+](=O)[O-])cc1[N+](=O)[O-]	36%	9	11	-6%	8%	-18%
O=C1C(=O)N(Cc2cccnc2)C(c2cccc(Br)c2)/C1=C(/O)c1ccc2c(c1)OCO2 (stereo unspecified)	-4%	30	5	.	-35%	16%
O=C(O)c1csc(-c2ccccc2)n1	57%	-5	0	-1%	104%	-9%
Cc1cccc(-c2nc(C#N)c(NCc3ccco3)o2)c1	121%	54*	57*	-8%	131%	-9%
O=C(Cc1ccc2c(c1)OCCO2)Nc1cccc(S(=O)(=O)N2CCOCC2)c1	18%	.	.	.	-22%	.
Cc1cc([N+](=O)[O-])ccc1NC(=O)c1cc2ccccc2o1	9%	168*	30*	-8%	107%	3%
O=C(NN1CCOCC1)c1cccc(Cl)c1	?	-6	-3	4%	2%	11%
O=C1C=C(O)CC(c2cccs2)C1 (stereo unspecified)	?	-13	1	3%	-13%	22%
O=C1NC(=O)C(=Cc2ccc3ccccc3c2)C(=O)N1	?	-6	-3	-24%	58%	8%
CCc1noc(C)c1C(=O)Nc1nc(-c2ccccc2)c(C(C)=O)s1	?	.	.	.	-29%	.
COc1cccc(/C=N/n2cnc3ccccc32)c1OC	126%	71	31*	3%	.	-13%
CCn1ccc(C(=O)Oc2ccc(C(C)C)cc2)n1	.	71*	36*	3%	15%	-28%
COc1ccc(-c2cc(C(=O)N3CCN(c4ccccc4O)CC3)c3ccccc3n2)cc1OC	2.6µM*	20	7	?	2.1µM*	-32%
Cc1[nH]nc(SCC(=O)N2CCCC2)c1[N+](=O)[O-]	-29%	21	0	0%	20%	.
SMILES	Pf growth 96h	Shiga toxin inh	CHX counter	Giardia FBPA inh	Pf growth 48h	NS1 function inh
CS(=O)(=O)N1CCN(c2ccccc2NC(=O)Nc2cccc(Cl)c2)CC1	-18%	12	7	-4%	-12%	-2%
COc1ccc(CCn2c(C(C)C)nc3oc4ccccc4c(=O)c3c2=O)cc1	6.6µM*	20	-1	1%	8.3µM*	-2%
CCOC(=O)N1CCN(S(=O)(=O)c2ccc(C(=O)N(CCN(C)C)c3nc4ccc(CC)cc4s3)cc2)CC1	?	24	23*	-25%	10%	-10%
O=C(O)C[C@H]1OCC=C2CN3CC[C@@]45C6=CC(=O)C(=O)C([N+](=O)[O-])=C6N[C@H]4[C@H]1[C@H]2C[C@@H]35	.	.	.	.	.	-8%
COc1ccc(CCNC(=O)COc2cccc(-n3cnnn3)c2)cc1	-9%	.	.	.	39%	.
O=C(Nc1ccc(S(=O)(=O)NCc2ccco2)cc1)c1cccc(F)c1	26%	37*	18	0%	25%	4%
Cc1ccc(NC(=O)CN2C(=O)S/C(=C\c3ccccn3)C2=O)cc1C	10µM*	-5	1	.	-13%	7%
CCOC(=O)c1nn(-c2ccccc2Cl)c(=O)cc1OCC(=O)Nc1cccc(OC)c1	17%	.	.	.	5%	.
CCN(c1ccc(NC(=O)c2cccc(S(=O)(=O)N3CCN(C)CC3)c2)cc1)C(C)C	-17%	-10	1	.	12%	-35%
O=C(NCCc1ccccc1)C1(c2ccccc2)CCCC1	13µM*	.	-1	3%	-22%	-8%
Cc1nc2cc(N3CCCCC3)c(NC(=O)c3cccnc3)cc2c(=O)n1Cc1ccccc1	.	-21	-4	-13%	2.9µM*	-2%
O=C(/C=C/c1ccccc1)NC(=S)NNC(=O)c1cnccn1	0%	20	1	?	-12%	-69%
COc1ccc2cc(CCNC(=O)c3cc4ccccc4o3)c(=O)[nH]c2c1	1.5µM*	36	-2	.	37%	-1%
CCOc1cc(C(=O)O/N=C(\N)c2ccc([N+](=O)[O-])cc2)cc(OCC)c1OCC	?	6	-3	4%	?	15%
Cc1cnc(C(=O)OCC(=O)N2CCN(S(=O)(=O)c3ccc(Cl)cc3)CC2)cn1	8%	.	.	.	37%	.
Nc1ccc(C(=O)OCC(=O)Nc2ccc3c(c2)OCO3)cc1[N+](=O)[O-]	4%	17	20*	-18%	6%	?
O=C1C2=CC[C@H]3C(=O)N(Cc4ccccc4)C(=O)[C@@H]3[C@@H]2[C@H](O)[C@@H]2O[C@H]12	.	.	.	-1%[12.9 µM]	.	.
Cc1ccc(C)n1NC(=O)c1ccccc1	?	-9	-5	4%	4%	18%
CCN(CC)S(=O)(=O)c1ccc(S(=O)(=O)Nc2ccc3c(c2)oc2ccccc23)cc1	.	-9	2	0%	9%	7%
Cc1ccc(S(=O)(=O)N(Cc2n[nH]c(=S)n2-c2ccccc2)c2ccccc2)cc1	?	-6	-1	18%	2.3µM*	5%
Cc1[nH]c(=O)[nH]c(=O)c1/C=N/NC(=O)[C@H](CC(C)C)NC(=O)OC(C)(C)C	-29%	-5	-4	12%	-13%	19%
COc1ccc(C(C)=O)cc1CC(C(=O)c1ccccc1)N(C)C (stereo unspecified)	38%	5	22*	0%	13%	-1%
CC(C)n1c(=O)c(C=Nc2ccc(Cl)cc2)c(O)n(Cc2ccco2)c1=O	1µM*	-4	-2	-5%	10µM*	24%

Source: PubChem
